The panel holds about 79,000 compounds, 15% with a hit somewhere; the sample as a whole holds those more often. Unmarked numbers belong to inactive results. No stated cut-off is given here; in the data, active means growth inhibition above about 70%; inactive means the rest.
Experiment: NCI Yeast Anticancer Drug Screen. Data for the rad14 strain (AID 159);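 further: 0% = growth of vehicle-treated control cultures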
Conditions: S. cerevisiae rad14 strain growth inhibition; at 1.2 µM; active compounds read high
How it was run: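 Compound-treated yeast with a defined DNA-repair lesion; growth inhibition normalised to vehicle-treated cultures.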

Row | SMILES | growth inhibition [%]
1 | CCN(CC)CC[n+]1ccc2c(C)c3[nH]c4ccc(O)cc4c3c(C)c2c1 | -3
2 | O=[n+]1c2ccc(Cl)cc2n([O-])c2ccc(Cl)cc21 | 0
3 | CCOP(=O)(OCC)C(Cc1ccccc1)N=C(c1ccccc1)c1ccccc1 (centres undefined) | 2
4 | CC[C@@]1(O)C(=O)OCc2c1cc1n(c2=O)Cc2cc3c(N)cccc3nc2-1 | -20
5 | COC1C=COC2(C)Oc3c(C)c(O)c4c(c3C2=O)/C(=N/C2CCC(O)OC2C)C=C(NC(=O)/C(C)=C\C(=O)C2CC2C(O)C(C)C(O)C(C)C(OC(C)=O)C1C)C4=O (centres undefined) | -4
6 | COc1cc2c(c(OC)c1OC)-c1c(cc3c(c1OC)OCO3)CC(C)C(C)(O)C2OC(=O)c1ccccc1 (centres undefined) | 9
7 | O=c1ssc2ncccc12 | 7
8 | O=C1C2C(C(=O)N1c1ccc(OCc3ccccc3)cc1)C1c3ccccc3C2C2CCCCN21 (centres undefined) | -2
9 | COc1ccc(-c2cn(-c3ccc(I)cc3)c3ncnc(N)c23)cc1 | -5
10 | CCOC(=O)C(NC(=O)c1ccccc1)(N1CCN(c2cc3c(cc2F)c(=O)c(C(=O)O)cn3C2CC2)CC1)C(F)(F)F (centres undefined) | 0
11 | C/C(=N\O)C1CC2C=C(C#N)C1N(Cc1ccccc1)C2 (centres undefined) | -3
12 | CC/C(=C(\c1ccccc1)c1ccc(OCCN(C)C)cc1)c1ccccc1 | -26
13 | COc1ccccc1N=NC(C(=O)c1ccccc1)C(=O)c1ccccc1 | -33
14 | CC(O)C(O)C(O)C(/C=N\Nc1ccccc1)=N/Nc1ccccc1 (centres undefined) | -2
15 | COc1ccc(/C=C2\SC(=S)N(/C=C/c3nc4ccccc4[nH]c3=O)C2=O)cc1OC | 3
16 | N#CN=Nc1cc(Cl)c(N=NC#N)cc1Cl | 1
17 | Cc1ccc(S(=O)(=O)Oc2cc(Cl)c(Cl)cc2Cl)cc1 | -4
18 | c1ccc2c(c1)Oc1cccc3cccc-2c13 | 0
19 | O=C(c1ccc(Cl)cc1Cl)C(Cl)Cl | -17
20 | CC(C)C1=CCC2C(=C1)CCC1C(C)(C(=O)O)CCCC21C (centres undefined) (tested in a mixture with another compound) | 13

Row | SMILES | growth inhibition [%]
21 | COc1cc(/C=C2\CCc3ccccc3C2=O)cc(OC)c1OC | -10
22 | CC(=O)[O][Bi]([c]1ccccc1)[c]1ccccc1 | 39
23 | S=C(N/N=C/c1ccccn1)Nc1ccc(Cl)cc1 | -3
24 | COc1cc(CC2CC(c3ccc4c(c3)OCO4)OC2=O)cc(OC)c1OC (centres undefined) | -2
25 | CNC1C(OC2C(OC3C(O)C(O)C(N=C(N)N)C(O)C3N=C(N)N)OC(C)C2(O)CO)OC(CO)C(O)C1O (centres undefined) | -2
26 | NNC(=O)CCc1ccc2ccc3ccccc3c2c1 | -4
27 | Oc1ccc2ccccc2c1C(c1ccc(Cl)cc1)c1c(O)ccc2ccccc12 | -61
28 | CCCCN(CCCC)CCSc1ccc(Cl)cc1 | 3
29 | CCC(C)COC(=O)c1ccc(N=Cc2ccc(C=Nc3ccc(C(=O)OCC(C)CC)cc3)cc2)cc1 (centres undefined) | -1
30 | CC1(C)C(=O)OC(n2cc(F)c(=O)[nH]c2=O)C1=O (centres undefined) | -36
31 | O=[N+]([O-])CC(SCc1ccccc1)c1ccc2c(c1)OCO2 (centres undefined) | -2
32 | COc1cc2c(cc1[N+](=O)[O-])C(=O)C(Br)(Br)CCC2 | 33
33 | OCC1OC(OCC(O)C(O)C(O)C(/C=N/Nc2ccccc2)=N/Nc2ccccc2)C(O)C(O)C1O (centres undefined) | -1
34 | COc1ccc(N=C2C(=O)Nc3ccc(Br)cc32)cc1 | -22
35 | Cn1c(=O)c2ccccc2c2ccccc21 | 0
36 | CC[n+]1ccc2c(C)c3[nH]c4ccc(O)cc4c3c(C)c2c1 | -22
37 | CC(=O)ON1C(=O)c2cccc3cccc(c23)C1=O | 51
38 | COc1ccc2ccc3ccccc3c2c1C=O | 3
39 | OC1CCCc2c1cc1ccc3cccc4ccc2c1c34 (centres undefined) | 0

Source: PubChem BioAssay (NCI)
